# NALP1 yeast inh: blocks the NALP1 inflammasome reconstituted in yeast. S. cerevisiae NALP1/ASC/caspase-1 growth, X-gal OD620, 72 h. inhibition, % at 10 µM. actives 0.61% (n = 280,000). AID 2071; in the data active means inhibition mostly above about 24%, no sharp cut-off; inactive means mostly below about 32%
# Yeast superoxide: lowers age-related superoxide in aged yeast cells; actives 0.18% (n = 330,000); S. cerevisiae aged cells, superoxide DHE fluorescence; stronger effect = lower value; superoxide response (% of plate mean), % at 10 µM; AID 2690;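 active means superoxide response under a set limit, about three screen SD below normal, cut at about 65% in these data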;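 further: yeast aged for seven days with compound at 30 °C before DHE staining; 100% = average MFI of all compound-treated wells on the plate with controls excluded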
# NR3A LBD binder: modulators (binders) of human NR3A ligand-binding domain. NR3A LBD differential scanning fluorimetry, Tm shift; 0% = protein alone, 100% = glycine-bound protein. Tm shift relative to glycine control, % at 25 µM. actives 2.5% (n = 340,000);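 active means melting temperature shift of at least 10% of the positive control shift, at one fixed dose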
# UBC13 inh: blocks human UBC13 polyubiquitin chain formation; inhibition, % at 20 µM; P61088; actives 0.47% (n = 330,000); AID 485273; TR-FRET; in the data active means inhibition above about 45%, passing the limit was not always enough; inconclusive means no clear call, values can overlap the other calls
# Target sequence (P61088 whole entry, looked up): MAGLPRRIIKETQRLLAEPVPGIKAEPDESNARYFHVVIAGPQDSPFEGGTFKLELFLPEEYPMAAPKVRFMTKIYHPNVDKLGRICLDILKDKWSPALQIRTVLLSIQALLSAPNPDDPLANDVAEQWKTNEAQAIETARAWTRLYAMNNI
# dFosB act: mouse delta FosB homodimer activation; purified delta FosB, TAMRA-CDK5 oligo fluorescence polarization; percent of positive-control signal above neutral wells; activation, % at 25 µM; actives 0.99% (n = 340,000); AID 493131;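 active means mean activation above about 17%, with every replicate also reaching it, limit read from the data, passing the limit was not always enough; inconclusive means only one of the two conditions met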
# Target sequence (P13346 whole entry, looked up): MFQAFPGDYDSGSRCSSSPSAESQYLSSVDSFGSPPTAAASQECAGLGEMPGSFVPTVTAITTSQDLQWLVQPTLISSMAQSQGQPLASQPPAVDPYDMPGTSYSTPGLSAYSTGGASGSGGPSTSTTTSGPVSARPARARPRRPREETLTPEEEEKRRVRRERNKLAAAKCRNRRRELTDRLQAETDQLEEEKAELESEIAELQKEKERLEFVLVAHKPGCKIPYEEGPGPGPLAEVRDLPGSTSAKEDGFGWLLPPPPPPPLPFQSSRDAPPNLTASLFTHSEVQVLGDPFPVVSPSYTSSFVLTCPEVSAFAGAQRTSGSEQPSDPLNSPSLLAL
# * hit, by the source's call; ? = inconclusive; . = no result given. This is a sample that favours compounds with a hit; in the whole collection about 4.3% have one here.
SMILES,NALP1 yeast inh,Yeast superoxide,NR3A LBD binder,UBC13 inh,dFosB act
O=C1/C(=C\c2ccco2)SC(=S)N1c1ccc(O)cc1,76*,115,-3,1,-2
O=C(NCCc1c[nH]c2ccccc12)c1ccc(Cl)cc1,30,104,29*,6,0
O=C(Nc1ccc(O)cc1)c1ccc(NC(=O)C2CCCO2)cc1 (stereo not given),-5,95,1,-3,-4
CCCCCCCNC(=O)C1(CC2CC(c3cccc(Br)c3)=NO2)CCN(C(=O)Cc2ccc(F)cc2)CC1 (stereo not given),.,96,-5,-10,-12
CCS(=O)(=O)c1ncc(Cl)c(C(=O)Nc2ccc(S(=O)(=O)N3CCC(C)CC3)cc2)n1,8,93,-6,-10,-10
COC(=O)[C@H]1C[C@H]2[C@@H]3CC[C@H]4C[C@@H](OC)CC[C@]4(C)[C@H]3CC[C@]2(C)[C@@]2(CCCO2)O1,.,91,-1,.,-5
c1ccc(CCNc2c3c(nc4ncnn24)CCC3)cc1,25*,73,1,-6,-3
C/C(=N\NC(=O)c1nnn(-c2nonc2N)c1CSc1ccccc1)c1ccc2c(c1)OCO2,22,102,1,-8,4
CC(C)c1ccc2[nH]c(O)c(N=NC(=O)c3cccc(S(=O)(=O)Nc4ccc(Cl)cc4)c3)c2c1,13,95,43*,-29,1
O=S(=O)(c1ccccc1Br)N1CCN(c2ncccn2)CC1,36*,104,-1,5,2
Cc1cc(C)c(/C=N/NC(=O)c2nnn(-c3nonc3N)c2COc2ccc(F)cc2)c(C)c1,-1,102,26*,-7,.
O=C(OCc1ccc(Cl)c(Cl)c1)c1cccnc1Cl,22,101,1,4,-2
COc1ccccc1N(C)S(=O)(=O)c1ccc(C(=O)OCC(=O)N(C(C)C)C(C)C)cc1,26*,96,0,-10,-17
CSc1nc2ccc(NS(=O)(=O)c3cccc(Cl)c3Cl)cc2s1,4,106,16*,-8,-2
O=C(COc1ccc(Cl)cc1)NCc1ccncc1,1,95,0,-5,-6
Cc1snc(SCc2cccc(Cl)c2)c1C#N,22,88,20*,10,1
CCN(CC)CCn1c2c(c(SCC(=O)Nc3nc4ccccc4s3)nc1=O)CCC2,.,97,0,8,-16
O=[N+]([O-])c1ccc(S(=O)(=O)Nc2nc(-c3ccccc3)cs2)cc1,5,98,0,-21,-9
Cc1ccc(OCC(=O)N/N=C\c2ccc(O)cc2)c([N+](=O)[O-])c1,8,115,-1,-1,-7
O=C(CSc1nnc(-c2ccccc2F)o1)Nc1ccc(N2CCOCC2)cc1,.,93,0,2,-6
O=C(NCc1ccccc1)c1ccc2nnsc2c1,9,75,-1,1,-6
Cc1cc(C(C)(C)C)c(O)c(C(C)(C)C)c1,5,99,5,4,1
CC(Oc1ccc(Cl)cc1Cl)c1nc(-c2ccc(NC(=O)c3cccnc3)cc2)no1 (stereo not given),-7,120,12*,8,-9
CCC(CC)NC(=O)c1ccc2nc[nH]c2c1,-7,98,18*,3,0
CN(C)CCC(Oc1ccccc1OCc1ccccc1)c1ccccc1 (stereo not given),.,104,-1,4,-10
SMILES,NALP1 yeast inh,Yeast superoxide,NR3A LBD binder,UBC13 inh,dFosB act
CCN1CCN(CCCNC(=O)Cn2cc3c(n2)CCCC3)CC1,44*,111,1,5,2
CCN1/C(=C/c2ccc3cc(C)ccc3[n+]2CC)Sc2cc(C)ccc21,35*,.,0,.,-37
O=C(Nc1ccc(N2CCCC2)cc1)c1ccccc1F,6,86,-26,-5,26*
NC(=O)c1cc2c(s1)-c1cc(Cl)ccc1SC2,.,189,47*,8,-8
O=C(Nc1ccc(F)cc1)Nc1nnc(COc2ccccc2F)s1,-12,83,36*,-1,11
Cc1ccc(NC(=O)c2cc3ccccc3cc2O)cc1,-13,106,22*,14,-9
O=C(O)c1ccc(CSc2nc(-c3ccccc3)cc(C(F)(F)F)n2)cc1,27,104,10,-6,-2
O=C(NC(NC(=S)Nc1ccc(Cl)cc1)C(Cl)(Cl)Cl)c1ccco1 (stereo not given),14,113,13*,-2,-3
CCCCCCC1C(C#N)=C(N)OC2=C1C(=O)CC(C)(C)C2 (stereo not given),16,102,44*,-7,-7
COc1ccc2[nH]cc(/C=C/C(=O)c3ccccc3)c2c1,6,91,29*,20,-7
CCc1ccc(/C=C2/SC(=S)N(CCC(=O)Nc3cccnc3)C2=O)cc1,21,108,0,-9,-14
Cc1cc(C(=O)OCC(=O)Nc2c(Cl)cccc2Cl)c(C)o1,.,116,-1,0,22*
COc1ccc(Cc2nc3ccc(C(=O)NCCc4cccc(C)n4)cc3o2)cc1,14,106,2,2,-8
COc1ccc(NS(=O)(=O)c2cccc(N/C(=N\S(=O)(=O)c3ccccc3)c3ccc(F)cc3)c2)cc1,-10,100,0,-12,-12
COc1cc(/C=C(\NC(=O)c2ccccc2)C(=O)Nc2nccs2)ccc1OC(C)=O,21,100,-2,-10,-6
CN(Cc1ccc(F)cc1)C(=O)c1ccc(NS(=O)(=O)c2ccccc2)cc1,.,89,13*,3,-8
Cc1ccc2nc(SCC(=O)Nc3ccc(C(N)=O)cc3)[nH]c2c1,2,106,-2,-6,-2
O=C(c1cc(-c2ccc(F)cc2)no1)N1CCN(Cc2ccc3c(c2)OCO3)CC1,17,95,-4,11,-16
Cn1c(N)c(C(=O)CSc2nnc(-c3ccccc3F)n2N)c(=O)n(C)c1=O,.,91,-2,-6,-5
Cc1ccc(NC(=S)N(CCCN2CCOCC2)Cc2cccs2)c(C)c1,5,87,0,-5,-7
O=C(CCCN=C1NS(=O)(=O)c2ccccc21)OCC(=O)c1ccccc1,.,97,-3,-1,-10
CCOc1cc(C(=S)N2CCOCC2)ccc1OS(=O)(=O)c1ccccc1,24,98,11*,-8,-6
CCOc1cc(N2CCOCC2)c(OCC)cc1NC(=O)COC(=O)C1CCCN1S(=O)(=O)c1ccccc1F (stereo not given),.,111,26*,11,1
O=C(COCc1ccccc1)N[C@@H]1c2ccccc2CC[C@@H]1OCc1ccccc1,.,100,17*,.,-7
CC(C)(C)S(=O)(=O)N1Cc2ccc(CO)cc2[C@H]1CCO,.,.,0,.,4
COc1ccc(OC)c(-c2csc(NC(=O)CSc3ccc([N+](=O)[O-])cc3)n2)c1,33,123,12*,-10,-6
Cc1nc(NC(=O)/C=C/c2ccccc2)sc1C(=O)Nc1ccccc1,12,78,21*,-4,-10
CN1C[C@@H]2[C@@H]3C(=O)N(C)C(=O)[C@@H]3[C@](C)(C1=O)N2C(=O)c1ccc(F)cc1,.,.,10*,.,5
COc1ccc(Cl)cc1NC(=O)C1CCCN(c2ncnc3c2nc2n3CCCCC2)C1 (stereo not given),7,115,-15,21,-8
COc1cc(/C=N/NC(=O)c2nc(-c3ccccc3)n(-c3ccccc3)n2)ccc1O,-4,89,-2,13,-6

# Source: PubChem BioAssay
